SMILES strings stand for the structures. Entries with a potency or affinity are not part of this list. A number with no mark means an inactive call. The rule behind the calls is not given here.

The nature of this experiment: VEEV TC-83 cytopathic effect inhibitors, confirmation, cell-based, TC-83 strain, set 8 (AID 651917). Particulars: VEEV TC-83 infected cells; series mostly up to 25 µM; inhibition: at the top concentration.
On to `CCN1CCN(c2nc3ccc([N+](=O)[O-])cc3c(=O)n2-c2ccccc2)CC1`, for which the “inhibition” value was 4.2%. Next, `CCN1CCN(Cc2nc3ccc(S(=O)(=O)O)cc3c(=O)n2-c2ccccc2)CC1`: -0.9%; `O=c1nc(Nc2ccc(F)cc2)sc2ncccc12`: -1.5%; `CCN(CC)c1nc(=O)c2cccnc2s1`: -1.73% [at 50 µM]. In the case of `CN(C)c1cccc(-n2c(CN3CCNCC3)nc3ccc([N+](=O)[O-])cc3c2=O)c1` it was 2.5%.

Take `CCN1CCN(CC2Nc3ccc([N+](=O)[O-])cc3C(=O)N2c2ccccc2F)CC1` (stereo not drawn): the “inhibition” value was 7.2%. As to `O=c1nc(N2CCN(Cc3ccccc3)CC2)sc2ncccc12`, the “inhibition” value is -2.53%.

As for `CCN1CCN(Cc2nc3ccc([N+](=O)[O-])cc3c(=O)n2C)CC1`, the “inhibition” value was 2.33% [at 50 µM]. Next, `COc1ccccc1-n1c(CN2CCNCC2)nc2ccc([N+](=O)[O-])cc2c1=O`: 5.2%; `Cc1cccc(C)c1Nc1nc(=O)c2cccnc2s1`: -1.13%. In the case of `CCN1CCN(Cc2nc3ccc(-c4nn[nH]n4)cc3c(=O)n2-c2ccccc2)CC1` it was -1.1% [at 50 µM].

`O=c1nc(Nc2ccc(OCc3ccccc3)cc2)sc2ncc([N+](=O)[O-])cc12`: the “inhibition” value is -1.13%.

Consider `CCN1CCN(Cc2nc3ncccc3c(=O)n2-c2ccccc2)CC1`, for which the “inhibition” value was -1.77%. In the case of `CCN1CCN(Cc2nc3c([N+](=O)[O-])cccc3c(=O)n2-c2ccccc2)CC1` it was -3.57%; in that of `CCN1CCN(Cc2nc3ccc(C(=O)O)cc3c(=O)n2-c2ccccc2)CC1`, -5.4%; in that of `O=C1CN(Cc2nc3ccc([N+](=O)[O-])cc3c(=O)n2-c2ccccc2F)CCN1`, -1.4% [at 50 µM].

As for `COc1ccc(Nc2nc(=O)c3cccnc3s2)cc1`, the “inhibition” value was -2.13% [at 50 µM]. Next, `CN(C)c1ccc(-n2c(CN3CCNCC3)nc3ccc([N+](=O)[O-])cc3c2=O)cc1`: 46.6%; `CCN1CCN(Cc2nc3ccc([N+](=O)[O-])cc3c(=O)n2Cc2ccccc2)CC1`: -2% [at 50 µM]. Regarding `CCN1CCN(Cc2nc3ccc(-c4cccnc4)cc3c(=O)n2-c2ccccc2)CC1`, the “inhibition” value is 7.6%. On to `O=c1nc(Nc2ccc(CCc3ccccc3)cc2)sc2ncccc12`, for which the “inhibition” value is -2.33% [at 50 µM].

Turning to `O=c1nc(NC2CCNCC2)sc2ncccc12`, the “inhibition” value is -6.83%.

In the case of `O=c1nc(Nc2ccccc2OCc2ccccc2)sc2ncccc12`, the “inhibition” value is 6.97%.

(Values after PubChem BioAssay AID651917 (Southern Research Specialized Biocontainment Screening …, 2012).)
